For five compounds, z-score and composite z-score results are on record in PubChem BioAssay.

The source made the active and inactive calls. Unless noted, the rule behind the calls is not given here.

Assay [1] can be described thus: A549 cell viability effects, profiling panel, calcein-AM fluorescence, 48 h, basal (AID 1162). Note: test concentration not given here. The note with it: higher = more signal.
Assay [2] can be described thus: adipocyte viability effects, profiling panel, cell-based, 3T3-L1 adipocytes, calcein-AM fluorescence, 48 h, basal (AID 1163). Note: test concentration not given here. As to conditions: 3T3-L1 adipocytes viability, higher = more signal.
Assay [3] is described as follows: HepG2 cell viability effects, profiling panel, calcein-AM fluorescence, 48 h, basal (AID 1164). Note: test concentration not given here. The note with it: higher = more signal.
A short description of assay [4]: MM1S cell viability effects, profiling panel, calcein-AM fluorescence, 48 h, basal (AID 1165).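 Note: viability of MM1S multiple myeloma cells under basal unstimulated conditions; test concentration not given here.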 The note with it: higher = more signal.
The nature of assay [5]: basal RPMI8226 viability, no added stimulus, profiling panel, cell-based, calcein-AM fluorescence, 48 h, PK04 Diversity Set (AID 1166).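 Note: cells grown under basal conditions without added stimulus; test concentration not given here.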 The note with it: RPMI8226 myeloma viability, higher = more signal.
The nature of assay [6]: basal HepG2 mitochondrial membrane potential changes, profiling panel, cell-based, JC-1 fluorescence, 24 h, 100 nL compound (AID 1167). Note: test concentration not given here. As to conditions: higher = more signal.
Assay [7] can be described thus: basal 3T3-L1 adipocyte mitochondrial potential changes, profiling panel, cell-based, JC-1 fluorescence, 3T3-L1 adipocytes, 24 h, 100 nL compound (AID 1168). Note: test concentration not given here. The note with it: JC-1 mitochondrial fluorescence, higher = more signal, called active from +8 up or from −8 down.
Assay [8] can be described thus: basal RPMI8226 mitochondrial membrane potential changes, profiling panel, cell-based, JC-1 fluorescence, 24 h, 100 nL compound (AID 1169). Note: test concentration not given here. As to conditions: RPMI8226 myeloma, JC-1 mitochondrial potential fluorescence, higher = more signal.
Assay [9] in a line: basal MM1S mitochondrial membrane potential changes, profiling panel, cell-based, JC-1 fluorescence, 24 h, 100 nL compound (AID 1170). Note: test concentration not given here. As to conditions: higher = more signal.
Assay [10] in a line: A549 lung cancer cell viability effects, profiling panel, resazurin fluorescence, 24 h, PK04 Diversity Set (AID 1171). Note: test concentration not given here. As to conditions: higher = more signal, called active from +8 up or from −8 down. Background: Resazurin is reduced to fluorescent resorufin, in cell work by metabolically active cells.
A short description of assay [11]: HepG2 liver cancer cell viability effects, profiling panel, resazurin fluorescence, 24 h, PK04 Diversity Set (AID 1172). Note: test concentration not given here. The note with it: higher = more signal.
A short description of assay [12]: basal S. cerevisiae growth modulation, no modifier, primary screen, OD600, strain BY4716, 24 h, basal condition (AID 1173). As to conditions: OD600, 24 h, higher = more signal, called active from +8 up or from −8 down.
The nature of assay [13]: MM1S myeloma cell viability, profiling panel, resazurin fluorescence, basal, 24 h, PK04 Diversity Set (AID 1174).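 Note: MM1S multiple myeloma cell line; test concentration not given here.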 As to conditions: higher = more signal, called active from +8 up or from −8 down.
The target in assay [14] is Dihydroorotate dehydrogenase (quinone), mitochondrial (Plasmodium falciparum (isolate 3D7)) (UniProt Q08210). Put plainly: PfDHODH enzyme inhibitors, primary screen, biochemical, C-terminal His tag, absorbance 600 nm (AID 1175).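 Note: recombinant parasite enzyme with a five histidine tag at its C terminus; test concentration not given here.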 As to conditions: DCIP absorbance 600 nm, higher = more signal, called active from +8 up or from −8 down.
Dihydroorotate dehydrogenase (quinone), mitochondrial (Plasmodium falciparum (isolate 3D7)), sequence (Q08210 whole entry, looked up): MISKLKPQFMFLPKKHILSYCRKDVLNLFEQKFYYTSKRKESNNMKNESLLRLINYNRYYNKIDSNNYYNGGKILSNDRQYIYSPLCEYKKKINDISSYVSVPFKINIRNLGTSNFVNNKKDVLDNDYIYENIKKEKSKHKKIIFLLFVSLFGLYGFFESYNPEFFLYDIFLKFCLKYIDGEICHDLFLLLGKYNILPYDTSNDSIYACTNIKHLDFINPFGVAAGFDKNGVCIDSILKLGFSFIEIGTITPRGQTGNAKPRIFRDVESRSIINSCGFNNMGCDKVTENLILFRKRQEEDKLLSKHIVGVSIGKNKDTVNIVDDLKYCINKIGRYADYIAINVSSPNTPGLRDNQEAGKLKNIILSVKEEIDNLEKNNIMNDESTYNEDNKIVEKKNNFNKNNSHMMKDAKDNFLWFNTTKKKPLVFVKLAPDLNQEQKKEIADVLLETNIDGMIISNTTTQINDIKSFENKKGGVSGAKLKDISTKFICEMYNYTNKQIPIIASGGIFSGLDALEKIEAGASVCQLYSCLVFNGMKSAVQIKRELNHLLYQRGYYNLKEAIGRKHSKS
A short description of assay [15]: P. aeruginosa biofilm formation inhibitors, primary screen, strain PAO1, LB-PBS medium, absorbance 600 nm (AID 1176). Note: test concentration not given here. The note with it: P. aeruginosa PAO1 growth/biofilm, A600, 12 h; higher = more signal.
The nature of assay [16]: S. cerevisiae RM11-1a growth modifiers, primary screen, strain RM11-1a, OD600, basal, 24 h (AID 1177).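 Note: cultures grown under basal conditions with no added stressor; test concentration not given here.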 As to conditions: OD600, 24 h, higher = more signal, called active from +8 up or from −8 down.
Assay [17] in a line: E. coli acrAB mutant growth effects, primary screen, E. coli filamentation inducers, strain DRC39, OD650, 24 h (AID 1178).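 Note: growth measured as culture turbidity by optical density at 650 nm; test concentration not given here.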 The note with it: higher = more signal, called active from +8 up or from −8 down.
Assay [18] is described as follows: E. coli acrAB mutant growth effects, primary screen, E. coli filamentation inducers, strain DRC39, OD650, 48 h (AID 1179).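 Note: screen aims at cell division blockers that make cells filament.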 The note with it: E. coli DRC39 delta-acrAB growth, higher = more signal, called active from +8 up or from −8 down.
Assay [19] can be described thus: RPMI8226 myeloma cell viability, profiling panel, resazurin fluorescence, basal, 24 h, PK04 Diversity Set (AID 1180).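 Note: RPMI8826 multiple myeloma cell line at 5000 cells per well; test concentration not given here.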 As to conditions: higher = more signal.
Assay [20] has as its target E3 ubiquitin-protein ligase XIAP (Homo sapiens) (UniProt P98170). As to the kind of experiment: XIAP binders, primary screen, biophysical, small-molecule microarray, fluorescence 635 nm (AID 1181).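 Note: score merges 667 nm emission and signal to noise over triplicate slides.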 As to conditions: small-molecule microarray binding, higher = more signal.

E3 ubiquitin-protein ligase XIAP (Homo sapiens), sequence (P98170 whole entry, looked up): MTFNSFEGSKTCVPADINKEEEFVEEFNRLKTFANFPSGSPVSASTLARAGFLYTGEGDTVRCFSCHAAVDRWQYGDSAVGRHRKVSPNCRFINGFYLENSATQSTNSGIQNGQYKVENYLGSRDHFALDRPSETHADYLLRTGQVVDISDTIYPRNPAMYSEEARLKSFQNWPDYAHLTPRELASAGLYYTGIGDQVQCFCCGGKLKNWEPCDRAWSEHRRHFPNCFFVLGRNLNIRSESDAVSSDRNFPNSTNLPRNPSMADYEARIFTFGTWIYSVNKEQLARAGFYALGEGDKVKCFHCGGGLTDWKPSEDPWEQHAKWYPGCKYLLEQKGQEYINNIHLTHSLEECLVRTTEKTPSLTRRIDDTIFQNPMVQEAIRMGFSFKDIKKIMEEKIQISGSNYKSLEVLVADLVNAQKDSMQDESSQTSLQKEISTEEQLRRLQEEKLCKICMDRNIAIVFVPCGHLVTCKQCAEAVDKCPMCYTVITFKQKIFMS

In the case of `[N-]=[N+]=NCc1ccccc1C[C@@]1(C(N)=O)N=C(c2ccc(OCCCO)cc2)O[C@@H]1c1ccccc1`, the z-score was -0.914 in [1]; 0.0779 in assay [2]; -1.94 in assay [3]; -3.04 in assay [4]; -2.88 in [5]; -0.864 in [6]. Moreover, the z-score in assay [7] is -0.262 (inactive); in assay [8], -1.22; in [9], -0.301; in assay [10], -1.08 (inactive); in [11], 0.0565; in assay [12], -0.165 (inactive). The z-score is -1.22 (inactive) in assay [13]; 0.563 (inactive) in [15]; 0.115 (inactive) in assay [16]; 0.0937 (inactive) in [17]; -1.12 (inactive) in assay [18]; -1.37 in assay [19]. Further, the composite z-score in assay [14] was -0.239 (inactive); in assay [20] it was -0.11.
With `CN(C)C(=O)[C@]1(Cc2ccccc2CN=[N+]=[N-])N=C(c2ccc(OCCCO)cc2)O[C@@H]1c1ccccc1`, the z-score is -2.01 in assay [1]; 0.894 in [2]; -1.65 in [3]; -3.16 in assay [4]; -4.37 in [5]; -0.117 in assay [6]. The z-score in [7] was -0.58 (inactive); in assay [8], -1.33; in assay [9], -1.37; in assay [10], 0.721 (inactive); in assay [11], 0.747; in assay [12], -0.948 (inactive). Moreover, the z-score was -0.535 (inactive) in assay [13]; -0.137 (inactive) in assay [15]; 0.787 (inactive) in assay [16]; 0.294 (inactive) in assay [17]; -0.296 (inactive) in assay [18]; -1.16 in assay [19]. Besides, the composite z-score in assay [14] is -0.366 (inactive); in [20], -0.127.
Consider `CCCCCN1CC=CC23O[C@@H]4/C=C\CCC(C)OC(=O)C4[C@H]2C(=O)N(C(CO)C(C)C)[C@@H]3C1=O` (stereo not given in full), for which the z-score in assay [1] was -0.588; in assay [2], 0.214; in assay [3] it was -0.272; in [4], 1.82; in assay [5], 0.216; in assay [6] it was -0.224. Also, the z-score in [7] was -0.0517 (inactive); in assay [8], 0.699; in [9] it was -0.577; in assay [10], 0.829 (inactive); in assay [11], 0.713; in assay [12], -0.82 (inactive). Besides, the z-score in assay [13] was -0.502 (inactive); in [15], 0.193 (inactive); in assay [16] it was -0.116 (inactive); in assay [17], 0.451 (inactive); in [18] it was 0.236 (inactive); in assay [19] it was 1.41. In addition, the composite z-score in assay [14] was -1.74 (inactive); in assay [20], 0.0627.
Regarding `O=C1OCCC/C=C\[C@H]2OC34C=CCN(c5ccc6ccccc6c5)C(=O)[C@H]3N(CCO)C(=O)[C@@H]4C12` (stereo not given in full), the z-score was 0.451 in assay [1]; 1.91 in [2]; -0.569 in assay [3]; 1.3 in [4]; -0.205 in [5]; -0.00127 in assay [6]. The z-score was -0.622 (inactive) in assay [7]; -0.0898 in assay [8]; 1.03 in [9]; -1.48 (inactive) in assay [10]; -0.75 in [11]; 0.307 (inactive) in [12]. Further, the z-score in assay [13] is -0.997 (inactive); in assay [15], -0.634 (inactive); in [16], 0.571 (inactive); in assay [17], -0.937 (inactive); in assay [18], -1.04 (inactive); in assay [19], -0.15. In addition, the composite z-score was 0.257 (inactive) in assay [14] and 0.275 in [20].
Turning to `[N-]=[N+]=Nc1ccccc1C[C@@]1(C(=O)NCCN2CCOCC2)N=C(c2ccc(OCCCO)cc2)O[C@@H]1c1ccccc1N=[N+]=[N-]`, the z-score in assay [1] was -1.96; in [2], 0.205; in assay [3], -2.04; in [4], -2.94; in assay [5], -3.31; in assay [6] it was -0.112. Moreover, the z-score is -0.29 (inactive) in assay [7]; -1.26 in assay [8]; -1.27 in [9]; -1 (inactive) in assay [10]; -1.02 in assay [11]; -3.4 (inactive) in assay [12]. Besides, the z-score was -2.12 (inactive) in assay [13]; -0.124 (inactive) in [15]; 0.26 (inactive) in assay [16]; -0.229 (inactive) in assay [17]; -1.02 (inactive) in assay [18]; -2.02 in assay [19]. Moreover, the composite z-score in assay [14] was 0.322 (inactive); in assay [20] it was 0.17.
